# Pf growth 48h: Primary qHTS for delayed death inhibitors of the malarial parasite plastid, 48 hour incubation. P. falciparum luciferase growth in erythrocytes, 48 h. Potency, µM (series often up to 28.7 µM), usual class: inhibitors. 310,000 tested, 5.9% active
#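 Compounds are pin-transferred into medium, infected erythrocytes (2% hematocrit, 0.1% parasitemia final) are added, and plates sit one parasite generation at 37 C in 5% CO2. Detection reagent is then added and luminescence measured.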
# Sm TGR inh: qHTS Assay for the Inhibitors of Schistosoma Mansoni Peroxiredoxins. Schistosoma mansoni thioredoxin glutathione reductase (TGR), Q962Y6. purified TGR, DTNB reduction, TNB absorbance 405 nm. Potency, µM (series often up to 114 µM), most hits filed as inhibitors. 360,000 tested, 3% active. AID 485364, 2010; note: nearly all actives have a fitted effect of over 60% in size
#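 TGR 20 nM + NADPH 100 uM (dispensed conc.), cpd preinc 15 min RT; start with NADPH (500 uM addition) then DTNB (15 mM addition). Kinetic TNB absorbance, 405 nm filter. Four-parameter Hill fit across titration.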
# Pf growth 96h: Primary qHTS for delayed death inhibitors of the malarial parasite plastid, 96 hour incubation. Potency, µM (doses to about 28.7 µM), most hits filed as inhibitors. 320,000 tested, 6.9% active. P. falciparum luciferase reporter growth, 96 h
#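 Luminescence readout: decreased luciferase signal marks inhibited growth of reporter-expressing P. falciparum in infected red cells (2% hematocrit, 0.05% parasitemia final), exposed to compound two generations (96 h, 37 C, 5% CO2).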
# SARS PLP yeast: qHTS of Yeast-based Assay for SARS-CoV PLP; S. cerevisiae expressing SARS-CoV PLpro, growth rescue; Potency, µM (doses to about 32.9 µM), most hits filed as activators; 330,000 tested, 0.19% active; calls by dose curve; note: nearly all actives have a fitted effect of over 55% in size
# A number is an active result; - = inactive; ? = inconclusive; . = no result given. A selection: hits, their analogues and other compounds. The true share with any hit is near 12%. Unless noted, calls come from the whole dose curve; as a rule, active = well fitted curve in the direction sought with a large enough effect; inconclusive = small, poorly fitted or top-dose-only effect, or another doubt; inactive = no such curve, though single readings can be large; an effect the other way counts as inactive or inconclusive.
SMILES,Pf growth 48h,Sm TGR inh,Pf growth 96h,SARS PLP yeast
CCCN(CCC)[C@@H]1CCc2cccc(O)c2C1,5.22µM,-,4.15µM,-
N#Cc1ccc(CN2CCN(C(=O)c3ccc(S(=O)(=O)NCc4ccco4)cc3)CC2)cc1,?,-,3.7µM,-
CCN(CC(=O)Nc1cc(Cl)ccc1C)C(=O)c1oc2ccc(OC)cc2c1C,?,-,?,-
O=C1NC(c2cccs2)C(C(=O)c2ccccc2)C(O)(C(F)(F)F)N1 (stereo unspecified),-,-,-,-
Cc1ccc(-c2cc(C(=O)Nc3ccccn3)c3ccccc3n2)o1,?,18µM,?,-
Cc1ccc(OCC(=O)Nc2c3c(nn2C(C)(C)C)CS(=O)(=O)C3)cc1,-,?,-,-
O=C1C(Cl)=C(N2CCOCC2)C(=O)N1c1ccc(Br)cc1,?,?,11.7µM,-
Cn1cc(Br)c(C(=O)Nc2sc3c(c2C(N)=O)CCCC3)n1,-,-,4.1µM,-
CC(=O)c1ccc(N2CCN(C(=O)CCC(=O)c3cccs3)CC2)cc1,-,-,?,-
COc1ccc(N2C(=O)[C@@H]3C(c4cccnc4)=NO[C@@H]3C2=O)cc1,-,7.1µM,-,-
CCOc1cc(NC(=O)CCl)c(OCC)cc1NC(=O)CCl,-,?,?,-
COc1ccc2sc(N(Cc3cccnc3)C(=O)C3CCCCC3)nc2c1,.,-,.,.
Cc1c(NC(=O)C(C)OC(=O)c2ccc([N+](=O)[O-])s2)c(=O)n(-c2ccccc2)n1C (stereo unspecified),?,-,13µM,-
CN(/N=C\c1ccc(O)c(O)c1)c1nc(-c2ccccc2)cc(-c2ccccc2)n1,10µM,-,?,-
Cc1ccc2c(c1)CCCN2CC(=O)Nc1cc(S(=O)(=O)N2CCCC2)ccc1Cl,10.4µM,-,4.65µM,-
CCn1c(=O)n(CC(=O)NCC2CCCO2)c(=O)c2c3c(sc21)COC(C)(C)C3 (stereo unspecified),-,-,?,-
O=C(CSc1ccc([N+](=O)[O-])cn1)Nc1ccc2[nH]c(=O)[nH]c2c1,-,-,4.7µM,-
CC(=O)N1CCOc2ccc(S(=O)(=O)NCCc3cccc(C)c3)cc21,-,-,10µM,-
COc1ccc(C(C)NC(=S)NCc2ccc(F)cc2)cc1 (stereo unspecified),?,-,-,-
Cc1oc(-c2ccc(Cl)cc2)nc1CS(=O)CC(=O)NCc1ccccn1 (stereo unspecified),-,40µM,?,-
Cc1[nH][nH]c(=O)c1C(c1ccc(-c2ccc(F)cc2)o1)c1c(C)[nH][nH]c1=O,?,31.6µM,-,-
CCO[C@H]1OC(C(=O)N2CCN(Cc3ccccc3)CC2)=C[C@@H](c2ccc(C(F)(F)F)cc2)[C@@H]1CCCO,?,-,1.5µM,-
O=C(CCCC(=O)NCc1ccc(F)cc1)NCc1ccc(F)cc1,-,.,-,-
Cc1ccc2c(c1)cc1c(=O)n(CC(=O)NCCN3CCCC3)nc(C)n12,-,-,9.28µM,-
Cc1oc(-c2ccc(Cl)cc2)nc1CS(=O)CC(=O)NC(C)c1ccccc1 (stereo unspecified),-,8.9µM,-,-
SMILES,Pf growth 48h,Sm TGR inh,Pf growth 96h,SARS PLP yeast
Cc1cccc(N2CCN(S(=O)(=O)c3ccc4oc(=O)c5ncn(C)c5c4c3)CC2C)c1 (stereo unspecified),.,-,.,.
CCOc1ccccc1NC(=O)c1cc(CC(C)C)oc1C,10µM,-,-,-
O=C(Nc1cccc(Cl)c1)N(Cc1nc2ccccc2c(=O)[nH]1)Cc1cccs1,7.38µM,-,?,-
O=C(OCc1cccc(C(F)(F)F)c1)c1cc(S(=O)(=O)N2CCOCC2)ccc1F,-,-,-,-
COc1ccc(NC(=O)c2ccc3[nH]c(C)c(C)c3c2)c(OC)c1,-,-,-,-
Clc1cccc(Cl)c1CSc1nnc(-c2ccncc2)s1,2.6µM,-,2.1µM,-
COc1ccc(NC(=O)c2cc(-c3ccccc3Cl)on2)cc1,?,-,?,-
CCn1nc(C(=O)Nc2cccc(S(=O)(=O)N3CCCC3)c2)c2ccccc2c1=O,13.1µM,-,?,-
COC(=O)c1ccc2c(c1)NC(=O)CS2,12µM,-,-,-
O=[N+]([O-])c1ccc(Nc2nc(N/N=C/c3cccc(F)c3)nc(N3CCCC3)n2)cc1,2.94µM,-,?,-
O=C(Cc1ccc(Cl)c(Cl)c1)Nc1ccccc1N1CCCC1,-,-,12µM,-
COc1ccc(C(CNC(=O)c2ccc(NS(=O)(=O)c3cccc([N+](=O)[O-])c3)cc2)N2CCOCC2)cc1 (stereo unspecified),?,-,?,-
CCN(Cc1ccccc1)C(=O)c1cc2c(OC)c(OC)c(OC)cc2[nH]1,.,35µM,8.3µM,-
Cc1nnc(SCc2nc3sc4c(c3c(=O)[nH]2)CCCC4)n(N)c1=O,?,14.1µM,?,-
Cc1ccc(S(=O)(=O)Nc2ccccc2-c2ccccc2NS(=O)(=O)c2ccc(C)cc2)cc1,?,-,-,-
O=C(NCc1cccc(Cl)c1)c1cccn1-c1nnc(N2CCCC2)s1,.,-,.,.
CC(=O)c1ccccc1NC(=O)C1CCCN(C(=O)c2ccc(Cl)cc2)C1 (stereo unspecified),-,-,-,-
O=C(O)c1ccc(-c2cccc([N+](=O)[O-])c2)o1,-,35µM,-,-
Cc1cccc(C)c1-n1nnnc1C(C)(C)N1CCN(N=O)CC1,-,-,?,-
O=C(O)COc1cnc2ccccc2n1,-,-,-,-
CCCCNC(=S)N1CCn2cccc2C1c1ccccc1 (stereo unspecified),4.7µM,-,?,-
COc1ccc(-n2nc(C(=O)NCC(=O)NCc3ccc(F)cc3)c3ccccc3c2=O)c(OC)c1,-,-,10µM,-
CC(=O)c1cccc(N=c2scc(-c3ccc(S(=O)(=O)N4CCOCC4)cc3)n2CCO)c1,5.2µM,-,4.7µM,-
Cc1ccc2c(c1)N(CC(=O)Nc1ccccc1F)C(=O)CO2,-,-,2.9µM,-
CCCCn1c(N)c(N(CCOC)C(=O)c2ccc(Cl)c(S(=O)(=O)N3CCCCC3)c2)c(=O)[nH]c1=O,?,-,?,-
COc1ccccc1CNC(=O)Cc1c[nH]c2ccccc12,-,-,?,-
CCNc1nc(-c2cc(C)n(Cc3ccco3)c2C)cs1,-,-,?,-
